aSyn UTR act = Activators via SNCA 5'UTR binding, MLPCN; alpha-synuclein 5'UTR reporter, activators screen; activity score, % (tested at 7.5 µM), hits read low; actives 7.1% (n = 300,000); in the data active = activity score below about -60%
Numbers stand for hits; - = inactive. Not all results are given here.

SMILES	aSyn UTR act
O=C(NCCc1ccccc1)C(=O)Nc1ccc2c(c1)OCCO2	-137
C=CCn1c(O)c(N=NC(=S)Nc2ccc(OC)cc2)c2ccccc21	-
O=C(Nc1ccc(Cl)c(Cl)c1)Nc1ccon1	-69
COc1ccc(OCCOc2ccc(C)nc2[N+](=O)[O-])cc1	-106
Cc1cccc(-n2ncc3c(NCc4ccccc4)ncnc32)c1	-140.4
N#C/C(=C\c1ccc(OCc2ccc(C(=O)O)cc2)cc1)C(=O)N1CCOCC1	-
COc1ccc(C(=S)N2CCOCC2)cc1OS(=O)(=O)c1ccccc1[N+](=O)[O-]	-70
CCCOc1cccc(-c2cc(C(=O)NNC(=S)NCC)c3ccccc3n2)c1	-114
O=C(N/N=C/C=C/c1ccccc1)c1ccccn1	-166.5
Cc1ccc2nc(Cl)c(/C=C/C(=O)c3ccco3)cc2c1	-151
COc1cc(/C=C/[N+](=O)[O-])ccc1OC(=O)c1cc2ccccc2oc1=O	-102.4
Cc1csc(NC(=O)/C=C/c2ccco2)n1	-168
CCN1C/C(=C/c2ccc(OC)c(O)c2)C(=O)/C(=C/c2ccc(OC)c(O)c2)C1	-
CC(=O)c1cccc(OCc2cc(C(=O)N(C)CCC3CCOCC3)no2)c1	-85.5
COc1ccccc1-c1nc(COc2ccc(Cl)cc2Cl)no1	-204
Cc1ccc(-n2ncc(Cl)c2C(=O)NC2CC2)cc1	-153
N=c1oc2ccccc2cc1C(=O)NC1CCCCCC1	-116
CCCCCCc1nnc(NC(=O)c2ccco2)s1	-67
Cc1cc(C(=O)COc2ccccc2[N+](=O)[O-])c(C)n1C1CC1	-131
CCCC(=O)NC(=S)Nc1nc(-c2ccc(OC)cc2)cs1	-65
O=C(Nc1ccc(NC(=O)c2cc3ccccc3o2)cc1)c1ccc2c(c1)OCCO2	-
c1ccc2nc3c(nc2c1)[nH]c1ccccc13	-170.6
Cc1onc(-c2c(Cl)cccc2Cl)c1C(=O)Nc1nc(C(C)(C)C)cs1	-
O=C(CSc1nnc(COc2ccc(Cl)cc2)o1)N1c2ccccc2CCc2ccccc21	-
Cc1cc(/C(N)=N/OC(=O)Nc2ccc(Cl)cc2)no1	-92
SMILES	aSyn UTR act
O=C(NC1CCCCCC1)c1cc2ccccc2oc1=O	-139
O=[N+]([O-])c1ccc(N/N=C2\CC3CC=CC23)cc1 (stereo not drawn)	-99.8
O=C(/C=C/c1ccco1)NC(=S)Nc1nc(-c2ccc3ccccc3c2)cs1	-94
O=C1c2cccc3c(N4CCCCC4)ccc(c23)C(=O)N1CCO	-120
CCOC(=O)C1CCCCN1C(=O)CCc1nnc(-c2ccc3c(c2)OCO3)o1 (stereo not drawn)	-65.2
c1ccc(-c2ccc(OCCOCCn3cncn3)cc2)cc1	-175
C#CC(=O)N(c1cccc(OC)c1)C(C(=O)NC1CCCC1)c1cccs1 (stereo not drawn)	-
O=C(CCl)Nc1ccccc1Sc1ccc(Cl)cc1	-
CC(C)(C)c1ccc(-c2cc(N)n[nH]2)cc1	-
COc1ccc2cc1Oc1ccc(cc1)CC1c3c(cc(OC)c4c3Oc3cc5c(cc3O4)CCNC5C2)CCN1C (stereo not drawn)	-
Cc1cc(N)c(-n2cc3c(=O)n(C)c(=O)n(C)c3c2)cc1C	-133.7
Cc1ccc(Nc2ncnc3nc[nH]c23)cc1Cl	-146
CC1CCN(c2ccc(NC(=O)c3ccccc3[N+](=O)[O-])cc2)CC1	-70
COn1c(-c2ccccc2)nc2ccc(Cl)cc21	-138
Cc1cccc(NC(=S)NNC(=O)c2ccc3c(c2)OCO3)c1	-211
COc1ccc(NCc2nnc(SCC(=O)c3ccc(OC)cc3)n2C)cc1	-127
O=C(c1ccco1)N1CCN(c2ccc(N3CCCCC3)nn2)CC1	-133
CCOC(=O)c1sc(-c2ccccn2)nc1C	-125.5
CC(C)c1ccc(NC(=O)c2cccnc2)cc1	-247
CCCNS(=O)(=O)c1cccc(C(=O)OCc2cc(=O)oc3cc(OC)ccc23)c1	-97
CCOc1ccc(NC(=S)Nc2cccc3ccccc23)cc1	-63.4
COc1ccc(/C=C2\SC(=S)N(CCCC(=O)Nc3ccc(O)cc3)C2=O)cc1	-
Clc1ccc2nc(N3CCCCC3)[nH]c2c1	-123
O=C(COc1ccccc1Cl)NC(=S)N1CCc2ccccc21	-87
O=C(CSc1nnc(NC(=O)c2ccc(F)cc2)s1)NC1CC1	-79
SMILES	aSyn UTR act
COC(=O)c1ccc(OCC(=O)c2ccccc2)cc1	-133.2
CCS(=O)(=O)Nc1ccc(C2=NN(C(=S)Nc3ccccc3)C(c3ccco3)C2)cc1 (stereo not drawn)	-81
Cc1cccc(CSc2cccc3cccnc23)c1	-103
NC(=O)C1CCN(C(=O)c2ccc3nc(N4CCCCC4)sc3c2)CC1	-102
CCOc1ccc(NC(=S)Nc2cccc3cnccc23)cc1	-89.1
O=[N+]([O-])c1ccc(N2CCN(c3ccccc3)CC2)cc1	-80
Cc1ccc(Nc2ncccc2C(N)=O)cc1	-139
O=C(Nc1ccc(NC(=O)c2ccccc2Cl)nc1)c1ccco1	-102.3
Cc1ccc(C(=O)OCC(=O)c2c[nH]c3ccccc23)cc1NC(=O)c1ccco1	-70
COC(=O)c1c(NC(=O)c2ccccc2)sc2c1CC(C)(C)OC2	-69
Cc1cccc(N/N=C/c2ccccc2O)c1	-182
Cc1ccc(/C(N)=N/OC(=O)c2cccc(F)c2)cc1	-262.2
Cc1ccc(NC(=O)c2noc3c2CCC3)cc1C	-74.8
Cc1cccc(/C(N)=N/OC(=O)c2cccnc2)c1	-73.4
Nc1cc(Cl)nc(N/N=C/c2c(O)ccc3ccccc23)n1	-162
CC1=NN(C(N)=S)C(=O)C1N=Nc1ccc(Cl)cc1 (stereo not drawn)	-143.2
CSc1ccc(-c2nnn(Cc3ccccn3)n2)cc1	-146
Cc1nn(Cc2c(F)c(F)c(F)c(F)c2F)c(C)c1NC(=O)c1cccc(COc2ccccc2Cl)c1	-97
O=C1c2ccccc2S(=O)(=O)N1CC1CC(c2ccccc2Cl)=NO1 (stereo not drawn)	-81
CCOc1cc(C(=O)N/N=C/C(Br)=C/c2ccccc2)cc(OCC)c1OCC	-
Cc1nn(C)c(C(=O)NNC(=S)Nc2ccc(Cl)cc2)c1[N+](=O)[O-]	-71
c1ccc(-c2cnc(CSc3nnc4ccccn34)o2)cc1	-94
Nc1nc(COc2ccccc2C=O)nc(Nc2ccccc2)n1	-118.6
COc1ccc(/C=C/C(=O)c2ccccc2)c(OC)c1	-207.2
Cc1cccc(OCC(=O)Nc2cccc3nsnc23)c1	-82
SMILES	aSyn UTR act
Cc1cccc(C)c1OCc1cc(C(=O)N2CCC(c3ccccc3)CC2)no1	-80
Cc1ccc(C(=O)Nc2cccc(-c3ccc(N4CCOCC4)nn3)c2)cc1[N+](=O)[O-]	-76
O=C(Nc1ccc2oc(-c3ccccc3)nc2c1)c1cccnc1	-161
Nc1c(Cl)ncnc1N/N=C/c1ccnc2ccccc12	-68
O=C(NCCOc1ccccc1Cl)c1cc(F)c(F)cc1Cl	-122.6
COc1ccccc1N1CCN(/N=C/c2ccc(C(=O)O)cc2)CC1	-128
CC(C)(C)c1ccc(-c2noc(CCC(=O)NCC3CCCO3)n2)cc1 (stereo not drawn)	-
Cn1ccc(C(=O)Nc2ccc(Br)cc2Br)n1	-79
COc1cc(OC)cc(C(=O)Nc2ccc(NC(=O)c3ccco3)c(C)c2)c1	-123
O=C(O)c1cc(N/N=C/c2cccs2)ccc1Cl	-253
CC(/C=N/Nc1nnc2c(n1)[nH]c1ccccc12)=C\c1ccco1	-165
NN/C(=C\[N+](=O)[O-])Nc1ccccc1	-70
CC(=O)Nc1ccc2nc(-c3ccco3)[nH]c2c1	-73

High-throughput results as filed in PubChem BioAssay.
